The values that follow come from ChEMBL document CHEMBL1201862, “PubChem BioAssay data set” (2004).

Each structure is given as a SMILES string. Some results are limits rather than exact numbers.

This experiment can be described thus: A High Throughput Confirmatory Assay used to Identify Novel Compounds that Inhibit Mycobacterium Tuberculosis in the absence of Glycerol using Purified and Synthesized Compounds (6). It is filed as functional.
Usually IC90 stands for the concentration needed for an effect of 90%. For `CC[N+](C)(CC)CCCCOc1ccc2c(c1)C(=O)c1cc(OCCCC[N+](C)(CC)CC)ccc1-2`, the IC90 was > 2700 nM (active). Consider `CC(C)/N=c1\cc2n(-c3ccc(Cl)cc3)c3ccccc3nc-2cc1Nc1ccc(Cl)cc1`, for which the IC90 is > 230 nM (active). Regarding `CO[C@H]1/C=C/O[C@@]2(C)Oc3c(C)c(O)c4c(O)c(c(C=NN5CCN(C)CC5)c(O)c4c3C2=O)NC(=O)/C(C)=C\C=C\[C@H](C)[C@H](O)[C@@H](C)[C@@H](O)[C@@H](C)[C@H](OC(C)=O)[C@@H]1C`, the IC90 was > 20 nM (active). With `COc1c(N2CCNC(C)C2)c(F)cc2c(=O)c(C(=O)O)cn(C3CC3)c12` (centres undefined), the IC90 was > 170 nM (active).
